The source of these data is the supplement of paper PMC6555819.

The test system of the first test is PPARg:RXRa 30nM:10nM, anti-RXR (NR concentration 30 nM, RXRa partner concentration 10 nM). The test is described as follows: PBM binding z-score (relative to random genomic background probes); higher = stronger binding; sequences stand for … in GC…GCGATTGACAGCGTAGAATGAAGG
In short, it runs like this: (§1)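 Custom Agilent 4×180K protein-binding microarrays carried double-stranded probes, each with a 34-nt variable region. These regions held direct-repeat seeds, single-nucleotide variants, half-site ablations and random human genomic background sequences. Ligand-free nuclear receptor dimers were incubated on the arrays for 1 h, antibodies against each partner (one per run) detected binding, and scanned fluorescence was regression-normalized. Binding z-scores take the random background probes as reference.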
For ATATGTAGGTTAGCTGGGGTCGTTCAGACTAGGC, the PBM binding z-score stood at 1.33.
For the sequence ACTATTAGTGGACTTAGGGCAACCGATACGACGC, the PBM binding z-score is 0.284.
In turn, CGTCCAAGGTCATGGTCAGTGAAAGAGACTCGAA registered a PBM binding z-score of 2.
The sequence TCTTGTTGATCAAGCAGGTTAAGAAAGCCTGAGT gave a PBM binding z-score of 2.49.
GTACCAAGGTGAATAGATCGTTGATGAGTAGGCG had a PBM binding z-score of 0.296.
Regarding GCTCGAAGGACAAGGTCAGAGCTTTGTCCGTAGA, the PBM binding z-score is -0.296.
On the same count and under the same terms, in the case of TCGAGTAGGTTACCAATGGGGCATACAGCTTTCT it was 1.27.
GCTGCTAGGTCACGTTGGTCAGCTAACGGGTACG returned a PBM binding z-score of 1.1.
On the same count and under the same terms, in the case of CGTCCAAGGTCAGCAGGTCTGTGAAAGCGACGTG it was 0.0215; in that of ACTTACGGGTCAACGAGGATATAGCACGCGTATA, 2.12.
For the sequence CTACCAAGGTGAACAAGGTGGTTGATTACTATTC, the PBM binding z-score is -0.231.
In turn, GGAACGAGTGCAAAGTTGATAGCATCTGTCGACG gave a PBM binding z-score of 0.95.
Take CGTCCAAGGTCAGCATGTCAGTGAAAGCGACGTG: the PBM binding z-score amounted to 0.443.
For the sequence ATATGTAGGTTTGCTGGGGTCATTCAGACTAGGC, the PBM binding z-score was 0.969.
Still for that read-out and setting: in the case of TCTAGCAGGCCAGAGGGTCAATCAAGAGGTACGG it was 2.27; in that of GATGCTAGGTCAACTGATGGTCAGCTAAAGCTCG, 0.474.
Turning to GCTATTAGTTAAAAGGGCAACCGAATGATTCTCG, the PBM binding z-score stood at 1.77.
In turn, ATCTCTAGCTAAAGATAGTTCAGTGAATGCAAAT gave a PBM binding z-score of -0.0381.
Sequence GATACAGGTTCAGCTAGAGGCCAGAGTATGGAAA yielded a PBM binding z-score of -0.177.
Still for that read-out and setting: in the case of CCTTACGGGTCACTCCAGGTTAAAGCATCGGAGT it was 1.02; in that of TCTTGTAGATCAAAGGTTAAGAATGCCGAAGCCT, 8.02; in that of TAGCCTAGGTCTGATCGGGCCAGTATACGCTATA, -0.329.
Still for that read-out and setting: the figure for ACTAGCAGGCCATGTTTGGGTCACTCAAACAAAG is -0.51.
Sequence GCTGCTAGGTCAAGTTGGTCAGCTAACGGGTACG returned a PBM binding z-score of 0.55.
Same read-out and setting: the figure for CAAACTACGTCAAGAGGTCAAAGTCCGCTTCCCG is 2.39; for AGTTACGGGTCAACGAGGTTATAGCACGCGTATA it is 2.17; for ATCGCTAGGTAAAGTTCAGTGAAAGATCGATAGA it is 1.49.
Regarding GCTGCTAGGTAAACTGATGGTCAGCTAAAGCTCG, the PBM binding z-score is -0.739.
On the same count and under the same terms, the figure for TCATATAGGTAAATGCTAGGTGCAAGTCCGATCT is 3.84; for CGTCCTAGGTCAAGGTCAGTGAAAGAGACTCGAA it is 1.48; for GCATATAGGTAATAAAAGGTGAAAGTCCGATTGT it is 0.664.
Consider GCGACTGGGGCATCAGCAGGTCACCATAACTTAA, for which the PBM binding z-score was 0.0296.
On the same count and under the same terms, in the case of CCTCGGAGGACAGAAGCTCAGAGCTGTCCGCTTT it was -1.52; in that of TCTATTAGTTGAAGGGCAAGCGACGAGTCCGTTT, 3.57; in that of TGTCAAAGTTCAAACGTAACGTAAGTATCCACAC, 5.26.
CCTTACGGGTCACTGCAGGTTATAGCATCGGAGT yielded a PBM binding z-score of 1.16.
Consider CTAACTAGGTCAGAACAGGACAGTGAAGGATGAT, for which the PBM binding z-score stood at 2.43.
With TCTCGGAGGACACGATAGGTCAGAGCTCGACATC, the PBM binding z-score is 2.09.
In turn, AAACCAAGGTGATCGTGAGGTCGTTGATACTAAC came in with a PBM binding z-score of -0.322.
Take CATACAGGGTCAGCTAGGCCAGAGTAGGGACGGC: the PBM binding z-score came out at 0.957.

The test system of the next test is PPARg:RXRa 90nM:30nM, anti-RXR (NR concentration 90 nM, RXRa partner concentration 30 nM). Described as above. In short, it runs like this: as §1
Sequence ATATGTAGGTTAGCTGGGGTCGTTCAGACTAGGC yielded a PBM binding z-score of 2.73.
In the case of ACTATTAGTGGACTTAGGGCAACCGATACGACGC, the PBM binding z-score amounted to 0.211.
On to CGTCCAAGGTCATGGTCAGTGAAAGAGACTCGAA, for which the PBM binding z-score is 4.28.
Take TCTTGTTGATCAAGCAGGTTAAGAAAGCCTGAGT: the PBM binding z-score was determined as 1.96.
Same read-out and setting: the figure for GTACCAAGGTGAATAGATCGTTGATGAGTAGGCG is 0.417; for GCTCGAAGGACAAGGTCAGAGCTTTGTCCGTAGA it is 0.829; for TCGAGTAGGTTACCAATGGGGCATACAGCTTTCT it is 1.28.
Regarding GCTGCTAGGTCACGTTGGTCAGCTAACGGGTACG, the PBM binding z-score was 2.79.
On the same count and under the same terms, the figure for CGTCCAAGGTCAGCAGGTCTGTGAAAGCGACGTG is 1.57.
For the sequence ACTTACGGGTCAACGAGGATATAGCACGCGTATA, the PBM binding z-score worked out at 3.85.
Sequence CTACCAAGGTGAACAAGGTGGTTGATTACTATTC returned a PBM binding z-score of 0.026.
Same read-out and setting: the figure for GGAACGAGTGCAAAGTTGATAGCATCTGTCGACG is 3.02.
CGTCCAAGGTCAGCATGTCAGTGAAAGCGACGTG registered a PBM binding z-score of 1.45.
Regarding ATATGTAGGTTTGCTGGGGTCATTCAGACTAGGC, the PBM binding z-score was 2.19.
On to TCTAGCAGGCCAGAGGGTCAATCAAGAGGTACGG, for which the PBM binding z-score amounted to 2.91.
Same read-out and setting: in the case of GATGCTAGGTCAACTGATGGTCAGCTAAAGCTCG it was 1.77; in that of GCTATTAGTTAAAAGGGCAACCGAATGATTCTCG, 3.13.
On to ATCTCTAGCTAAAGATAGTTCAGTGAATGCAAAT, for which the PBM binding z-score is -0.201.
GATACAGGTTCAGCTAGAGGCCAGAGTATGGAAA: the PBM binding z-score is -0.176.
As to CCTTACGGGTCACTCCAGGTTAAAGCATCGGAGT, the PBM binding z-score came to 2.86.
In turn, TCTTGTAGATCAAAGGTTAAGAATGCCGAAGCCT returned a PBM binding z-score of 8.37.
Same read-out and setting: the figure for TAGCCTAGGTCTGATCGGGCCAGTATACGCTATA is -0.45; for ACTAGCAGGCCATGTTTGGGTCACTCAAACAAAG it is -0.31; for GCTGCTAGGTCAAGTTGGTCAGCTAACGGGTACG it is 2.09.
Sequence CAAACTACGTCAAGAGGTCAAAGTCCGCTTCCCG had a PBM binding z-score of 4.26.
The sequence AGTTACGGGTCAACGAGGTTATAGCACGCGTATA showed a PBM binding z-score of 4.38.
On to ATCGCTAGGTAAAGTTCAGTGAAAGATCGATAGA, for which the PBM binding z-score is 2.75.
Same read-out and setting: the figure for GCTGCTAGGTAAACTGATGGTCAGCTAAAGCTCG is -0.98.
Still for that read-out and setting: the figure for TCATATAGGTAAATGCTAGGTGCAAGTCCGATCT is 2.96; for CGTCCTAGGTCAAGGTCAGTGAAAGAGACTCGAA it is 3.5; for GCATATAGGTAATAAAAGGTGAAAGTCCGATTGT it is 1.72.
With GCGACTGGGGCATCAGCAGGTCACCATAACTTAA, the PBM binding z-score was 1.03.
On the same count and under the same terms, the figure for CCTCGGAGGACAGAAGCTCAGAGCTGTCCGCTTT is -1.69; for TCTATTAGTTGAAGGGCAAGCGACGAGTCCGTTT it is 2.98.
The sequence TGTCAAAGTTCAAACGTAACGTAAGTATCCACAC registered a PBM binding z-score of 7.39.
Turning to CCTTACGGGTCACTGCAGGTTATAGCATCGGAGT, the PBM binding z-score was 3.15.
In turn, CTAACTAGGTCAGAACAGGACAGTGAAGGATGAT returned a PBM binding z-score of 4.19.
As to TCTCGGAGGACACGATAGGTCAGAGCTCGACATC, the PBM binding z-score turned out to be 1.52.
Sequence AAACCAAGGTGATCGTGAGGTCGTTGATACTAAC displayed a PBM binding z-score of 0.389.
The same measure, in the same setting: the figure for CATACAGGGTCAGCTAGGCCAGAGTAGGGACGGC is 2.2.
